# Experimental data published in PubChem BioAssay (NCI).
# About 79,000 compounds went through this panel and 15% of them were active in at least one assay; those are over-represented in the sample as a whole. The source made the active and inactive calls. No stated cut-off is given here; in the data, active means growth inhibition above about 70%; inactive means the rest.
# Test: NCI Yeast Anticancer Drug Screen. Data for the mec2-1 strain (AID 157)
# Details: S. cerevisiae mec2-1 strain, at 50.0 µM (retest, dose inferred, filed as 5.0), active compounds read high
# Summary of the method: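 Mutant yeast (mec2-1) grown with compound; growth inhibition relative to vehicle control reported.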
row,Structure (SMILES),growth inhibition
1,c1csc(-c2nnc(C34CC5CC(CC(C5)C3)C4)o2)c1,95% (active)
2,C/C(O)=C(/C=N/C(=S)Nc1ccc(S(N)(=O)=O)cc1)C(=O)Nc1ccccc1C,-4% (inactive)
3,CC(C)(Oc1ccc(-c2cccc3ccccc23)cc1)C(=O)O,51% (inactive)
4,CCc1scc(C)[n+]1CC(=O)c1cccc([N+](=O)[O-])c1,3% (inactive)
5,O=C1CCC(C(c2ccccc2)(c2ccccc2)c2ccccc2)CC1=O (stereo not given),98% (active)
6,Clc1ccc(C2SCc3nc4ccccc4n32)cc1Cl (stereo not given),97% (active)
7,OC(CBr)c1c(Br)ccc2ccccc12 (stereo not given),82% (active)
8,O=C1OC(c2cccc(Cl)c2)Sc2ccccc21 (stereo not given),60% (inactive)
9,c1ccc(N2CCN(c3ccccc3)C2Cc2c[nH]c3ccccc23)cc1,99% (active)
10,CC(=O)c1sc(Nc2ccc(Cl)c(Cl)c2)nc1C,19% (inactive)
11,Cc1ncn(-c2ccccc2O)c1C,-20% (inactive)
12,C[n+]1c(/C=C/c2ccc(N3CCCC3)cc2)sc2ccccc21,99% (active)
13,COc1ccc(-c2c(C#N)c(S)n(NS(=O)(=O)c3ccc(C)cc3)c(=O)c2C#N)cc1,88% (active)
14,N#Cc1c(-c2ccc(Cl)c(Cl)c2)c(-c2ccc(Cl)c(Cl)c2)nn(CCO)c1=O,98% (active)
15,NCc1ccc(O)c(O)c1O,80% (active)
16,C[CH2][Sn]([CH2]C)([O]C(=O)c1cc(OC)c(OC)c(OC)c1)[O][Sn]([CH2]C)([CH2]C)[O]C(=O)c1cc(OC)c(OC)c(OC)c1,91% (active)
17,C=CCNCCC1CCCCCC1,97% (active)
18,Cc1ccc(/C=C/C(=O)/C=C/c2ccc(C)o2)o1,99% (active)
19,CCCC(=O)c1cc(O)c(O)c(CN(C)Cc2cc(Cl)cc(C)c2O)c1O,97% (active)
20,COC(=O)/C(C#N)=C/c1cc(OC)c(O)cc1Br,44% (inactive)
21,O=C(/C=C/c1ccccc1)CCN1CCOCC1,99% (active)
22,c1cc2c(c3c1CN(C1CCCCC1)CO3)OCN(C1CCCCC1)C2,10% (inactive)
23,CSc1nc2ccccc2s1,3% (inactive)
24,CC1(C)CC(=O)C(CSC(=O)c2ccccc2)=C(O)C1,-1% (inactive)

# Same assay, conditions: S. cerevisiae mec2-1 strain, at 50.0 µM, active compounds read high
row,Structure (SMILES),growth inhibition
1,CCOc1ccccc1/C=C1\NC(=O)N(/C=C2\C(=O)Oc3ccccc3C2=O)C1=O,94.2% (active)
2,CC(NNC(=S)N1CCCC1)c1ccc2ccccc2n1 (stereo not given),98.2% (active)
3,N#Cc1c(-c2ccc(Cl)cc2)c(C#N)c(=O)n(NS(=O)(=O)c2ccccc2)c1S,86.2% (active)
4,CC(C)/C=C1\CCOC1=O,14.8% (inactive)
5,c1ccc(Nc2nnc3nc(-c4ccccc4)c(-c4ccccc4)nn23)cc1,55.1% (inactive)
6,O=C(NC(c1ccccc1)N1CCOCC1)c1ccccc1 (stereo not given),95.6% (active)
7,N[C@@H]1CCCC[C@@H]1N.O=C([O-])CN(CP(=O)([O-])[O-])CP(=O)([O-])[O-].[Pt+2],99.7% (active)
8,C/C=C\C(/C=C/C)(C(=O)OCCN(C)C)C(/C=C\C)(/C=C/C)C(=O)OCCN(C)C (stereo not given),96.8% (active)
9,COc1ccc(CCNC(=S)/N=C\C(C(=O)c2ccccc2)=C(\O)c2ccccc2)cc1OC,98.8% (active)
10,Cc1ccccc1C1SCc2nc3ccccc3n21 (stereo not given),8.3% (inactive)
11,O=C(Nc1ccc(Cl)cc1)Nc1nnc(/C=C/c2ccc(Cl)c(Cl)c2)o1,19.4% (inactive)
12,Cc1c(CCCl)c(N=[N+]=[N-])n2c(nc3ccccc32)c1C#N,71.2% (active)
13,O=C(OCCCC(C(=O)c1ccccc1)=P(c1ccccc1)(c1ccccc1)c1ccccc1)c1ccccc1,36.8% (inactive)
14,O=C(c1ccccc1)c1ccc(Cl)cc1,37.4% (inactive)
15,O=C1C(C(O)(C(F)(F)Cl)C(F)(F)Cl)CCCC1C(O)(C(F)(F)Cl)C(F)(F)Cl (stereo not given),99.7% (active)
16,CCN(CC)C(=S)N=Nc1c(O)[nH]c2ccccc12,87.2% (active)
17,c1csc(-c2nnc(C34CC5CC(CC(C5)C3)C4)o2)c1,55.3% (inactive)
18,C/C(O)=C(/C=N/C(=S)Nc1ccc(S(N)(=O)=O)cc1)C(=O)Nc1ccccc1C,81.7% (active)
19,CC(C)(Oc1ccc(-c2cccc3ccccc23)cc1)C(=O)O,13.7% (inactive)
20,CCc1scc(C)[n+]1CC(=O)c1cccc([N+](=O)[O-])c1,-2.9% (inactive)
21,O=C1CCC(C(c2ccccc2)(c2ccccc2)c2ccccc2)CC1=O (stereo not given),16.9% (inactive)
